From PubChem BioAssay
The source made the active and inactive calls.

Columns and labels:
[1] = optical density shifts of acrAB sulA E. coli – strain DRC41, OD650, 48 h, E. coli filamentation inducer project, primary screen (AID 1152); conditions: higher = more signal, called active from +8 up or from −8 down;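 also: E. coli MC1000 strain DRC41 lacking acrAB efflux pump and sulA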
[2] = probe aLefty1 binding on compound microarray – biochemical, small-molecule microarray, 635/667 nm fluorescence, primary screen (AID 1153); conditions: higher = more signal;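 also: score merges spot fluorescence with signal-to-noise ratio from the scanned slide images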
[3] = plasmodial surface anion channel blockers, osmotic lysis – cell-based, P. falciparum Indochina, OD700, 1 h, primary screen (AID 1154); conditions: P. falciparum Indochina infected RBC osmotic lysis, higher = more signal, called active from +8 up or from −8 down
[4] = plasmodial surface anion channel blockers, osmotic lysis – cell-based, P. falciparum Indochina, OD700, 2 h, primary screen (AID 1155);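 also: lysis reports solute entry through the parasite surface anion channel PSAC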; conditions: P. falciparum Indochina infected erythrocytes, higher = more signal, called active from +8 up or from −8 down
[5] = changes in parasitized red cell lysis, either direction – P. falciparum Indochina, OD700, 3 h, PSAC antagonist project, primary screen (AID 1156); conditions: P. falciparum-infected erythrocytes, osmotic lysis, higher = more signal, called active from +8 up or from −8 down
[6] = plasmodial surface anion channel blockers, osmotic lysis – cell-based, P. falciparum Indochina, OD700, 18 h, primary screen (AID 1157); conditions: P. falciparum Indochina infected erythrocytes, osmotic lysis OD700, 18 h; higher = more signal, called active from +8 up or from −8 down
[7] = S6 kinase pathway phospho-S6 level changes – cell-based, A549, cytoblot, luminescence, serum-stimulated, primary screen (AID 1158); conditions: 5 h, higher = more signal;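 also: serum-stimulated A549 lung adenocarcinoma cells; signal is phosphorylated S6 detected by cytoblot immunostaining with HRP secondary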
[8] = molecular target: NADPH oxidase 2 (Homo sapiens) (UniProt P04839); test: compounds shifting NOX2 Amplex Red fluorescence – cell-based, HEK293-NOX2, PMA-stimulated, NOX inhibitor project, primary screen (AID 1159); conditions: 45 min, higher = more signal, called active from +8 up or from −8 down; also: test concentration not given here
Chain of NADPH oxidase 2 (Homo sapiens) (P04839 whole entry, looked up): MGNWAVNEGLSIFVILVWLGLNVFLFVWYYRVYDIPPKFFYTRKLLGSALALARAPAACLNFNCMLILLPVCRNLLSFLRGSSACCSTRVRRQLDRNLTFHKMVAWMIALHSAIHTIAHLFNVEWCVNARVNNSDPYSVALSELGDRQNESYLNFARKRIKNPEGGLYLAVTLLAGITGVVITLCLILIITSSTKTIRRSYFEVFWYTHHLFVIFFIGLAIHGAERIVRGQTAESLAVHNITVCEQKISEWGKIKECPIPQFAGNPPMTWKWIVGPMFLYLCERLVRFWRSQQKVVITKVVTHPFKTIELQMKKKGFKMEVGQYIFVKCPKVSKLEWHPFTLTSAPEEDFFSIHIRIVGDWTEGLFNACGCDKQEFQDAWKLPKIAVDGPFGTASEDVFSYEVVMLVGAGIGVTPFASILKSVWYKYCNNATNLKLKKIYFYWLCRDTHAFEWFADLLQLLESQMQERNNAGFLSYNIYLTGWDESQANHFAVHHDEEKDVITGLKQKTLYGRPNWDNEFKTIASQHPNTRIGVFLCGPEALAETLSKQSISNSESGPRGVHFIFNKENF

[9] = molecular target: NADPH oxidase 4 (Homo sapiens) (UniProt Q9NPH5); test: compounds shifting NOX4 Amplex Red fluorescence – cell-based, HEK293-NOX4, tetracycline-induced, NOX inhibitor project, primary screen (AID 1160); conditions: HEK293-NOX4, Amplex Red H2O2 fluorescence, 45 min; higher = more signal, called active from +8 up or from −8 down
Chain of NADPH oxidase 4 (Homo sapiens) (Q9NPH5 whole entry, looked up): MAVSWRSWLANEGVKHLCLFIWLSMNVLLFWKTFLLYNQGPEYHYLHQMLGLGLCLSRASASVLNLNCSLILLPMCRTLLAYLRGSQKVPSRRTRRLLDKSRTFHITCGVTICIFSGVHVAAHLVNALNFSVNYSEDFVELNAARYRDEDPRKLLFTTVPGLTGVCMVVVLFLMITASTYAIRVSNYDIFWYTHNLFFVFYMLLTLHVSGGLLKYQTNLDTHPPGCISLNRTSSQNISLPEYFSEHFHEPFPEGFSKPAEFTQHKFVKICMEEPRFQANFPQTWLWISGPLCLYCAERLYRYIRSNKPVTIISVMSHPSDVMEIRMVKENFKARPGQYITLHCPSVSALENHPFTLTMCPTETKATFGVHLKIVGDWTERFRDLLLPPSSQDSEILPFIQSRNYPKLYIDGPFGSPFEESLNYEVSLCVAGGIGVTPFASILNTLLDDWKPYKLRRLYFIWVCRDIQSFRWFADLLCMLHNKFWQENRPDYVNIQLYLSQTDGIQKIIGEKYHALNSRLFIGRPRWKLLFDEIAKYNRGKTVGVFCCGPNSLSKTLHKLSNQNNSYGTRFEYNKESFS

[10] = molecular target: NADPH oxidase 5 (Homo sapiens) (UniProt Q96PH1); test: compounds shifting NOX5 Amplex Red fluorescence – cell-based, HEK293-NOX5, NOX inhibitor project, primary screen (AID 1161); conditions: HEK293-NOX5, ionomycin, 45 min, higher = more signal
Chain of NADPH oxidase 5 (Homo sapiens) (Q96PH1 whole entry, looked up): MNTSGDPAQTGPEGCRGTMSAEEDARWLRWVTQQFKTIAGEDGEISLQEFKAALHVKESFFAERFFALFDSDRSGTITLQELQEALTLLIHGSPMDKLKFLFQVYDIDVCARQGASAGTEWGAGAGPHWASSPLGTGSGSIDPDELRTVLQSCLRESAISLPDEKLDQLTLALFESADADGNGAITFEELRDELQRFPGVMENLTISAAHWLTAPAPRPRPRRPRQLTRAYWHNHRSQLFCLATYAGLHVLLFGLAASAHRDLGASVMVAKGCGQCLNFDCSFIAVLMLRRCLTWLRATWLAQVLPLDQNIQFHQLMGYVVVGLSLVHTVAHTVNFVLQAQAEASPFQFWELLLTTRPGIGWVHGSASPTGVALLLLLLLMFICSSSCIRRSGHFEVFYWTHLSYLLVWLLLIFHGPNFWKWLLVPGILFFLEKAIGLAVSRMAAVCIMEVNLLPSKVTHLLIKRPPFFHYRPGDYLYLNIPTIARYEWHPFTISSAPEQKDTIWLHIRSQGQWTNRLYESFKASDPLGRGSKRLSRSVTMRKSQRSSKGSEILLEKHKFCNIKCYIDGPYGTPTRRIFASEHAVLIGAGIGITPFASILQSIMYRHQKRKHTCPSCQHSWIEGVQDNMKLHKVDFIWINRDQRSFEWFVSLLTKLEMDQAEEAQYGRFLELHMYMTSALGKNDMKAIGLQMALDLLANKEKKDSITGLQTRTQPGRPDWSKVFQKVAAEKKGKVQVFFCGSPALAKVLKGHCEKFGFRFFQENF

[11] = compound effects on lung adenocarcinoma cell viability – A549, calcein-AM fluorescence, 48 h, basal, profiling panel (AID 1162); conditions: higher = more signal; also: test concentration not given here
[12] = compound effects on differentiated 3T3-L1 adipocyte viability – cell-based, 3T3-L1 adipocytes, calcein-AM fluorescence, 48 h, basal, profiling panel (AID 1163); conditions: 3T3-L1 adipocytes viability, higher = more signal; also: test concentration not given here
[13] = compound effects on hepatocellular carcinoma cell viability – HepG2, calcein-AM fluorescence, 48 h, basal, profiling panel (AID 1164); conditions: higher = more signal; also: test concentration not given here
[14] = compound effects on multiple myeloma cell viability – MM1S, calcein-AM fluorescence, 48 h, basal, profiling panel (AID 1165); conditions: higher = more signal; also: test concentration not given here
[15] = calcein-AM signal in unstimulated myeloma cells – cell-based, calcein-AM fluorescence, 48 h, PK04 Diversity Set, profiling panel (AID 1166); conditions: RPMI8226 myeloma viability, higher = more signal;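 also: cells grown under basal conditions without added stimulus; test concentration not given here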
[16] = JC-1 mitochondrial signal, unstimulated HepG2 cells – cell-based, JC-1 fluorescence, 24 h, 100 nL compound, profiling panel (AID 1167); conditions: HepG2 mitochondrial potential, higher = more signal; also: test concentration not given here
[17] = JC-1 mitochondrial signal, unstimulated adipocytes – cell-based, JC-1 fluorescence, 3T3-L1 adipocytes, 24 h, 100 nL compound, profiling panel (AID 1168); conditions: JC-1 mitochondrial fluorescence, higher = more signal, called active from +8 up or from −8 down; also: test concentration not given here
[18] = JC-1 mitochondrial signal, unstimulated myeloma cells – cell-based, JC-1 fluorescence, RPMI8226, 24 h, 100 nL compound, profiling panel (AID 1169); conditions: JC-1 mitochondrial potential fluorescence, higher = more signal; also: test concentration not given here
[19] = JC-1 mitochondrial signal, unstimulated MM1S myeloma – cell-based, JC-1 fluorescence, 24 h, 100 nL compound, profiling panel (AID 1170); conditions: MM1S mitochondrial potential, higher = more signal; also: test concentration not given here
[20] = resazurin metabolic signal in A549 cells – cell-based, resazurin fluorescence, 24 h, PK04 Diversity Set, profiling panel (AID 1171); conditions: A549 viability, higher = more signal, called active from +8 up or from −8 down; also: test concentration not given here

SMILES	z-score [1]	composite z-score [2]	z-score [3]	z-score [4]	z-score [5]	z-score [6]	z-score [7]	z-score [8]	z-score [9]	z-score [10]	z-score [11]	z-score [12]	z-score [13]	z-score [14]	z-score [15]	z-score [16]	z-score [17]	z-score [18]	z-score [19]	z-score [20]
CCCNC(=O)OC[C@H]1O[C@H](CCON=C(C)C)C=C[C@@H]1Oc1ccc(OC)cc1	-1.21 (inactive)	0.209	0.683 (inactive)	0.411 (inactive)	-0.551 (inactive)	0.367 (inactive)	-0.131	-0.278 (inactive)	0.389 (inactive)	-0.533	0.171	0.008	-0.0737	-0.39	0.0566	-1.57	-1.43 (inactive)	0.255	0.276	0.095 (inactive)
CCCNC(=O)OC[C@H]1O[C@H](CCON=C(C)CCN2CCCc3nc(C)c(C)cc32)C=C[C@@H]1Oc1ccc(OC)cc1	0.794 (inactive)	-0.0061	5.53 (inactive)	0.722 (inactive)	0.99 (inactive)	0.318 (inactive)	-0.546	-0.995 (inactive)	0.166 (inactive)	-1.14	0.476	1.43	-0.243	-0.878	-1.57	2.15	-1.09 (inactive)	0.455	0.023	1.21 (inactive)
C=CC[C@@H]1C=C[C@H](ON=C(C)CCC(=O)OC[C@H]2O[C@H](c3ccccc3)C=C[C@@H]2Oc2ccc(OC)cc2)[C@@H](CO)O1	0.871 (inactive)	-0.291	10.9 (active)	1.25 (inactive)	1.2 (inactive)	0.637 (inactive)	-0.0785	-3.06 (inactive)	0.605 (inactive)	-2.79	1.21	-0.741	-0.403	-1.91	-0.428	-0.859	0.0616 (inactive)	0.0738	-1.02	0.524 (inactive)
COC(=O)[C@H](C)NC(=O)CCC1CC(OC(=O)NCc2cccc3ccccc23)CC2(CCCC(COC(=O)NCC(c3ccccc3)c3ccccc3)O2)O1 (stereo not given in full)	0.223 (inactive)	-0.0562	-0.228 (inactive)	-0.0825 (inactive)	-1.34 (inactive)	-0.242 (inactive)	0.863	-0.121 (inactive)	1.09 (inactive)	1.47	-0.101	-0.294	-0.618	-3.41	-1.22	1.21	-0.0303 (inactive)	-0.125	-0.493	2.23 (inactive)
CCOC(=O)[C@H](Cc1ccccc1)NC(=O)CCC1CC(OC(=O)NCCc2ccc(F)cc2)CC2(CCCC(COC(=O)NCCCN3CCCC3=O)O2)O1 (stereo not given in full)	0.141 (inactive)	-0.105	-1.36 (inactive)	-0.861 (inactive)	-0.0494 (inactive)	-0.445 (inactive)	0.94	-0.232 (inactive)	0.192 (inactive)	-1.09	1.57	-0.0501	0.43	0.356	-0.335	0.668	-0.182 (inactive)	0.437	-1.09	-0.972 (inactive)
COc1ccc(O[C@@H]2[C@H](O)CO[C@@H]2C=Cc2ccccc2)cc1	-1.74 (inactive)	0.417	5.53 (inactive)	-0.0327 (inactive)	1.23 (inactive)	-0.66 (inactive)	1.49	0.561 (inactive)	-0.92 (inactive)	-2.07	0.069	1.72	-0.0757	-2.82	-1.1	1.11	0.6 (inactive)	0.132	0.322	-0.548 (inactive)
CO[C@@H]1COC(=O)[C@@H](C)COC(=O)[C@@H](C)NC(=O)CC=C[C@@H]1C	-0.294 (inactive)	0.682	-1.15 (inactive)	-1.26 (inactive)	0.645 (inactive)	-0.858 (inactive)	1	-0.675 (inactive)	-2.43 (inactive)	-2.91	-0.448	1.25	-1.45	-0.539	-1.86	0.2	-0.189 (inactive)	0.0701	-1.48	0.512 (inactive)
CCOC(=O)C1=NO[C@@]2(C=C(Br)C3(OCCCO3)[C@H]3O[C@H]32)C1	0.721 (inactive)	0.026	0.123 (inactive)	0.105 (inactive)	0.157 (inactive)	-0.218 (inactive)	-0.235	0.925 (inactive)	-0.373 (inactive)	0.43	-0.433	0.672	0.0307	0.777	-0.468	0.448	0.139 (inactive)	-0.723	0.308	-0.542 (inactive)
CO[C@H]1COC(=O)CC=C[C@@H](C)[C@H](NS(=O)(=O)c2ccc(C)cc2)COC(=O)CCC[C@@H]1C	-0.643 (inactive)	-0.062	-0.669 (inactive)	-1.56 (inactive)	-0.883 (inactive)	-1.62 (inactive)	-0.56	-0.255 (inactive)	0.987 (inactive)	0.428	0.379	1.15	-0.179	0.339	0.229	-0.3	-0.134 (inactive)	0.112	-0.58	0.478 (inactive)
COc1cccc([C@H]2Oc3ccc(OC)cc3C(=NO[C@H](C)c3cn([C@H](CO)Cc4ccccc4)nn3)[C@@H]2O)c1	0.348 (inactive)	-0.142	1.38 (inactive)	0.0637 (inactive)	0.151 (inactive)	0.22 (inactive)	-0.16	-0.809 (inactive)	0.364 (inactive)	-0.781	-0.16	0.131	-0.489	-0.0922	-0.719	-1.81	-3.16 (inactive)	-0.0494	-0.252	0.286 (inactive)
C#CCCCON=C1C[C@@H](O)[C@@H](O)[C@@H]2[C@@H]3C(=O)N(C(C)(C)C)C(=O)[C@@H]3CC[C@@H]12	-0.441 (inactive)	0.308	3.54 (inactive)	1.28 (inactive)	0.158 (inactive)	0.305 (inactive)	0.929	0.934 (inactive)	1.27 (inactive)	-0.106	-0.145	-0.619	-0.486	0.154	0.381	-0.465	-0.286 (inactive)	-0.0943	-0.283	-0.152 (inactive)
COC(=O)CC=C[C@@H](C)[C@@H](C=NO[C@H](C)c1cn([C@H](CO)Cc2ccccc2)nn1)OC	-0.36 (inactive)	-0.104	0.727 (inactive)	0.0995 (inactive)	-0.721 (inactive)	0.0239 (inactive)	-0.505	0.824 (inactive)	0.541 (inactive)	0.299	-0.0647	0.304	-0.458	0.209	0.0397	-0.741	-1.24 (inactive)	0.923	1.74	0.556 (inactive)
CO[C@@H]1C=CCC(=O)N[C@@H](C)C(=O)OC[C@@H](OC)[C@H](C)CCCC(=O)OC[C@H]1C	0.0058 (inactive)	0.0816	-1.15 (inactive)	-1.22 (inactive)	-0.683 (inactive)	-2.43 (inactive)	-0.417	0.57 (inactive)	0.957 (inactive)	0.645	0.942	-0.226	-0.0306	0.188	-0.0539	-0.0819	0.225 (inactive)	0.236	-0.392	0.471 (inactive)
CCO[C@H](c1cc(OC)cc([N+](=O)[O-])c1OC)[C@H](C)C=CCC(=O)OC	0.722 (inactive)	-0.202	0.905 (inactive)	-0.222 (inactive)	-0.361 (inactive)	0.148 (inactive)	-0.168	-0.295 (inactive)	0.276 (inactive)	0.893	1.23	-0.629	0.381	1.02	0.799	0.879	0.269 (inactive)	0.752	-0.929	-0.625 (inactive)
CCOC(=O)[C@H](CC(C)C)NC(=O)CCC1CC(OC(=O)NCCc2ccc(F)cc2)CC2(CCCC(COC(=O)NCCc3ccc(Cl)cc3)O2)O1 (stereo not given in full)	-1.29 (inactive)	0.18	2.96 (inactive)	-0.44 (inactive)	0.235 (inactive)	0.0264 (inactive)	-0.146	0.333 (inactive)	1.32 (inactive)	1.33	-0.977	0.248	-0.49	0.73	-1.23	-1.04	0.133 (inactive)	-0.0969	-0.232	0.608 (inactive)
O=C1C=C[C@@H](O)[C@@H]2[C@@H]3C(=O)N(c4ccc(F)cc4F)C(=O)[C@@H]3CC[C@@H]12	0.262 (inactive)	-0.0559	0.337 (inactive)	-1.44 (inactive)	-0.562 (inactive)	-1.9 (inactive)	1.44	-0.632 (inactive)	0.267 (inactive)	0.713	0.0767	0.244	1.04	0.157	-1.1	0.991	0.46 (inactive)	-0.322	0.921	-1.47 (inactive)
C[C@@H](c1ccccc1)N1C(=O)[C@H]2[C@H]3[C@H](O)[C@H](O)CC(=NO[C@@H]4O[C@H](CO)[C@@H](O)[C@H](O)[C@H]4O)[C@H]3CC[C@H]2C1=O	0.391 (inactive)	1.16	-0.483 (inactive)	-0.205 (inactive)	-0.0944 (inactive)	-0.0378 (inactive)	-0.0015	1.5 (inactive)	-1.93 (inactive)	-0.63	-0.306	0.221	-0.492	0.254	-0.599	-0.364	-0.507 (inactive)	0.0338	-0.15	-0.154 (inactive)
CCCNC(=O)OC[C@H]1O[C@H](c2ccccc2)C=C[C@@H]1Oc1ccc(OC)cc1	0.604 (inactive)	-0.092	0.906 (inactive)	0.141 (inactive)	-0.353 (inactive)	0.0261 (inactive)	0.136	1.35 (inactive)	-0.438 (inactive)	-1.9	-0.365	0.125	-0.138	-0.543	-0.0859	-0.362	-0.307 (inactive)	-0.215	0.0375	-0.745 (inactive)
